Measurements as given in PubChem BioAssay (NCI).
Values joined by “and” are separate entries in the source; they are usually repeats but may differ in a detail not shown here. Equal values may be shown once. The panel holds about 79,000 compounds, 15% with a hit somewhere; the sample as a whole holds those more often. Cut-off read from the data, not from the text of the source: active = growth inhibition above about 70%; inactive = the rest.

Legend:
[1] = NCI Yeast Anticancer Drug Screen. Data for the rad50 strain (AID 155);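 note: 0% = growth of vehicle-only cultures of the same strain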; conditions: S. cerevisiae rad50 strain growth inhibition, stronger effect = higher value; at 50.0 µM unless noted
Outline: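 Compounds were tested on a yeast strain with an engineered DNA damage repair alteration; the reported value is growth inhibition normalised to vehicle treatment.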

[2] = NCI Yeast Anticancer Drug Screen. Data for the mec2-1 strain (AID 157); conditions: S. cerevisiae mec2-1 strain, stronger effect = higher value; at 50.0 µM unless noted
Outline: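 Growth inhibition is read against vehicle-treated controls after compound exposure of the mec2-1 yeast strain, which is defective in DNA damage repair or cell cycle control.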

[3] = NCI Yeast Anticancer Drug Screen. Data for the sgs1 mgt1 strain (AID 161);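 note: 0% = growth of cultures given vehicle only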; conditions: S. cerevisiae sgs1 mgt1 strain, stronger effect = higher value; at 50.0 µM unless noted
Outline: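 Percent growth inhibition was derived by comparing compound-exposed mutant yeast with vehicle-exposed cultures. The strain carries alterations in DNA damage repair.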

[4] = NCI Yeast Anticancer Drug Screen. Data for the cln2 rad14 strain (AID 165);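 note: 0% = growth equal to vehicle treated cultures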; conditions: S. cerevisiae cln2 rad14 strain, stronger effect = higher value; at 50.0 µM unless noted
Outline: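 Growth inhibition, relative to vehicle-treated controls, is the read-out. The test organism is a yeast strain with defined genetic alterations, cln2 rad14.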

[5] = NCI Yeast Anticancer Drug Screen. Data for the mlh1 rad18 strain (AID 175); conditions: S. cerevisiae mlh1 rad18 strain growth inhibition, stronger effect = higher value; at 50.0 µM unless noted
Outline: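 Cells of a genetically altered yeast strain, deficient in DNA damage repair, were treated with compound. Their growth was then compared with that of vehicle-treated cultures to give inhibition.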

[6] = NCI Yeast Anticancer Drug Screen. Data for the bub3 strain (AID 167); conditions: S. cerevisiae bub3 mutant strain, stronger effect = higher value; at 50.0 µM unless noted
Outline: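 Growth of a checkpoint-deficient yeast mutant is measured after compound exposure. Values represent inhibition relative to vehicle.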

Measured: growth inhibition

Cn1c(O)c(N=NC(=O)Cc2c[nH]c3ccccc23)c2ccccc21
inactive: [1] -6.95% | [2] -3.75% | [3] 4.8% | [4] -7.05% | [5] -19.1%

COc1cc(C2c3cc4c(c(OC5OC(CO)C(O)C5O)c3CC3COC(=O)C32)OCO4)cc(OC)c1OC (stereo not given)
inactive: [1] 34.4% | [2] 6.65% | [3] 17.9% | [4] 19.9% | [5] 5.7%

O=C1CCCC/C1=C/C=C/c1ccccc1
inactive: [1] 10.1% | [2] 21.8% | [3] 23.1% | [4] -33.5% | [5] 6.75%

COc1cc2c(cc1OC)[C@H](c1cc(OC)c3c(c1)OCO3)[C@H]1C(=O)OCC1C2 (stereo not given in full)
inactive: [1] 11.4% | [2] -0.1% | [3] 0.2% | [4] 4.85% | [5] 15.4%

NNC(=O)c1c(O)ccc2ccccc12
inactive: [1] 19.2% | [2] -28.1% | [3] 23.4% | [4] 20.2% | [5] 12.6%

C=C(C)C1CCC2(C)CCC(=O)C(C)=C2C1 (stereo not given)
inactive: [1] 3.15% | [2] 1.35% | [3] -5.75% | [4] -19.7% | [5] -4.15%

OC/C(Br)=C(\Br)CO
inactive: [1] -34.3% | [2] -54.4% | [3] -39.6% | [4] -9.25% | [5] -35.5%

O=C(c1cccc(C(=O)N2CCOCC2)n1)N1CCOCC1
inactive: [1] -9.95% | [2] 17.1% | [3] -3.5% | [4] -19.4% | [5] 7.15%

O=C(NCC1CC1)c1cccs1
inactive: [1] -41.4% | [2] -50.9% | [3] -18.9% | [4] -23.6% | [5] -50.4%

COc1ccc(N=Nc2nc(N)c(C(N)=O)[nH]2)cc1
inactive: [1] -8.65% | [2] -7.55% | [3] -4.75% | [4] -28.5% | [5] -16.6%

CNC(=O)c1n[nH]nc1Sc1c([N+](=O)[O-])ncn1C
inactive: [1] -39% | [2] -43% | [3] -34.1% | [4] -34.2% | [5] -29.4%

N#CC(C(=O)/C(=N/Nc1nc(=S)[nH]n1N)C(C#N)c1ccccc1)c1ccccc1 (stereo not given)
inactive: [1] -23.8% | [2] -1.45% | [3] -30.8% | [4] 14.8% | [5] -10.2%

CCC(C)C(O)C(C(=O)O)C1CCCCC1 (stereo not given)
inactive: [1] 31.6% | [2] 23.2% | [3] 15.4% | [4] 39.5% | [5] 26%

COc1cc2c(cc1C(C)c1ccc(Cl)cc1)OCO2 (stereo not given)
inactive: [1] 12.8% | [2] -1.55% | [3] -1.6% | [4] 21% | [5] 4.9%

CCOc1ccc([N+](=O)[O-])cc1[N+](=O)[O-]
inactive: [1] 43.3% | [2] 2.1% | [3] -11.3% | [4] -55.5% | [5] -2.6%

O=c1c2cc(O)ccc2n2nnc3ccc(NCCNCCO)c1c32
inactive: [1] -18.4% and -10.8% | [2] -16.3% and -12.1% | [3] -35.1% and -8.7% | [6] 8.3% and 1% | [5] -4.7% and 3.1%

CN(C)CC[N+]1=Nc2cccc3cccc(c23)N1
inactive: [1] -6.85% | [2] -8.6% | [3] -2.4% | [4] 1.55% | [5] 3.9%

COC1(OC)CC2C(=O)N(Cc3ccccc3)C1CC2S(=O)(=O)c1ccccc1 (stereo not given)
inactive: [1] 6.7% | [2] -2.1% | [3] -16.1% | [4] 22.8% | [5] 11.4%

CCCCC/C(C=O)=C\c1ccccc1
inactive: [1] 38.5% | [2] 15.8% | [3] 39.5% | [4] -12.2% | [5] 38%

O=C(NCCCl)c1ccc(Cl)c(Cl)c1
inactive: [1] 2.8% | [2] 0.25% | [3] 4.95% | [4] -20.9% | [5] 3.7%

COc1ccc(/C=C(/NC(=O)c2ccccc2)C(=O)O)c(OC)c1
inactive: [1] -7.35% | [2] -5.1% | [3] 1.2% | [4] -61.4% | [5] -9.65%

COC1=NS(=O)(=O)C2CCCCCCC2O1 (stereo not given)
inactive: [1] 11.1% | [2] -2.85% | [3] 1.15% | [4] -74.2% | [5] -7.4%

CC1=C(C)CC2(CCCCC2=O)S(=O)C1 (stereo not given)
inactive: [1] -34.8% | [2] -28.8% | [3] -9.85% | [4] 11.1% | [5] 2.55%

C/C(=N\NC(=O)c1ccncc1)c1cc(Cl)ccc1Cl
inactive: [1] 2.9% | [2] 5.4% | [3] 4.65% | [4] 8.15% | [5] 8.7%

COc1ccccc1CN1CCCN(Cc2ccccc2OC)C1c1ccc(N(C)C)cc1
inactive: [1] 59.6% | [2] 32.6% | [3] 32.5% | [4] 22.8% | [5] 49.2%

O=C(C[n+]1cc(Br)cc2ccccc21)c1ccc(F)cc1
inactive: [1] 24.8% | [2] 19.9% | [3] 37.3% | [6] 4.7% | [5] 30.2%

CCOC(=O)C(=O)/C(=C/N1C(=O)CC(=O)NC1=S)C(=O)OCC
inactive: [1] -19.6% | [2] -47.2% | [3] -25% | [6] -34.9% | [5] -10.6%

CC12CC(O)C3C(CCC4CC(O)CCC43C)C1CCC2C(=O)CO (stereo not given)
inactive: [1] 13.6% | [2] 14.2% | [3] 7.3% | [6] 12.1% | [5] 10.4%

CC(C)NCC(O)c1ccc(O)c(O)c1 (stereo not given)
inactive: [1] 31.9% and -20.8% | [2] -10.6% and -23.4% | [3] -3.35% and 16.2% | [6] 18.7% and 27.4% | [5] -0.1% and -4.95%

COc1ccc(C=O)c(Cl)c1OC
inactive: [1] 26.8% | [2] 14.4% | [3] 0.95% | [6] -7.85% | [5] -16.8%

Brc1ccccc1C#Cc1ccccc1Br
inactive: [1] 0.7% | [2] -4.6% | [3] 16.3% | [6] 10.1% | [5] 19.1%

CC(=O)Nc1nnn(C)n1
inactive: [1] -4.65% | [2] -5.55% | [3] 0.8% | [6] 9.1% | [5] -3.45%

CC(C)=CCCC(C)CCOc1cccc(C)c1 (stereo not given)
inactive: [1] 3.65% | [2] 8.3% | [3] -6.95% | [6] 11.6% | [5] 1.2%

Cc1[nH]c2ccccc2c1/C=C/c1c[nH]c2ccccc12
inactive: [1] 22% | [2] 29.9% | [3] 27.1% | [6] 55.5% | [5] 40.4%

O=C(OCC(OC(=O)c1ccccc1)C1OCOC2COCOC21)c1ccccc1 (stereo not given)
inactive: [1] 3.35% | [2] -1.3% | [3] -5.6% | [6] 0.45% | [5] 11.4%

CCOC(=O)CC(C#N)(C#N)CC(=O)OCC
inactive: [1] 4.15% | [2] 21.3% | [3] 5.85% | [6] 26.8% | [5] -0.55%

CCCc1ccc(C)c(Br)c1
inactive: [1] 26.4% | [2] 15.8% | [3] 0.9% | [6] 1.3% | [5] 3.3%

N#C/C(=C\c1ccc2ccccc2c1)C(=O)c1ccccc1
inactive: [1] 13.7% | [2] -14.3% | [3] -15.3% | [6] -17.7% | [5] -47.7%

CC1CC(OCCO)CC(C)(C)C1 (stereo not given)
inactive: [1] 13% | [2] 0.5% | [3] 6.95% | [6] 14.9% | [5] 7.2%

CC(C)N1CCN(c2ccncc2S(=O)(=O)N2CCCC2)CC1
inactive: [1] 2.7% | [2] 4.8% | [3] -4.65% | [6] 1.35% | [5] 8.4%
